Assay results as given in PubChem BioAssay (Tox21).
Several values for one entry are separate records, joined by “and”; a condition that tells them apart may be missing. Equal values may be shown once. Inconclusive results are not listed. A structure can be active in one record and inactive in another. Activity calls are given as the source filed them. Unless noted, calls come from the whole dose curve.

How the values were obtained:
[1] = Nuclear factor erythroid 2-related factor 2/antioxidant responsive element (Nrf2/ARE) small molecule agonists: luciferase reporter gene qHTS assay in human keratinocytes (AID 1919969); note: nearly all actives have a fitted effect of over 35% in size; note: potency is the fitted concentration of half-maximal effect
[2] = biological target: KiSS-1 receptor (Homo sapiens) (UniProt Q969F8); test: Human kisspeptin (KISS1R) small molecule agonists, calcium flux assay in KISS1R-HEK293 cells (AID 1920064; active = well fitted activation curve with a large enough effect in the repeat runs; note: potency is the fitted concentration of half-maximal effect)
KiSS-1 receptor (Homo sapiens), sequence (Q969F8 whole entry, looked up): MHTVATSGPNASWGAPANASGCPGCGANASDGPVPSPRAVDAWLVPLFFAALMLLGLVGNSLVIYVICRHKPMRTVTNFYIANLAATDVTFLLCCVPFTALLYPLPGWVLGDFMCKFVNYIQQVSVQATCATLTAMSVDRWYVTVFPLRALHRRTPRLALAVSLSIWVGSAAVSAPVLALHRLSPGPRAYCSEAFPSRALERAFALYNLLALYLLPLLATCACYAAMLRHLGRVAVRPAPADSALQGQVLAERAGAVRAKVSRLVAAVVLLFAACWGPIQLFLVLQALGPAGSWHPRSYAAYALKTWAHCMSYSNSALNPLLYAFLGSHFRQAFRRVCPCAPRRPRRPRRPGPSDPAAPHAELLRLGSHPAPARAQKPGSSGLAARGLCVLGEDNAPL
How it was run: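 Kinetic calcium assay, 1 s sampling over 3 min at Ex/Em 480/540, in HEK293 cells engineered with human KISS1R; compounds delivered in DMSO after 1 h dye loading.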

[3] = G protein-coupled receptor (GPCR) small molecule agonists, calcium flux assay: HEK293 wild type cell line counter screen (AID 1920065); note: potency is the fitted concentration of half-maximal effect
How it was run: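 Calcium-sensitive dye, loaded 1 h at 37 C into cells cultured 18 h, reports compound-evoked calcium release as fluorescence (Ex/Em 480/540), measured over 3 min. Agonist mode; 15-point titrations, triplicate.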

[4] = p53 small molecule agonists, cell-based qHTS assay with human liver microsomes (AID 1963577);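 note: p53 response element beta-lactamase reporter cells with liver microsomes plus NADPH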
How it was run: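 16 h, 37 C exposure of p53RE-bla cells to compounds with human liver microsomes and NADPH (0.5 mg/mL final each); detection via LiveBLAzer mixture, 2 h dark at room temperature.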

[5] = p53 small molecule agonists, cell-based qHTS assay with human liver microsomes: qHTS cell viability counter screen (AID 1963579); note: nearly all actives have a fitted effect of over 45% in size; note: potency is the fitted concentration of half-maximal effect
How it was run: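 In this multiplexed counter screen, the reporter plates were subsequently treated with CellTiter-Glo so that cell viability, reflected by luminescence, could be recorded for p53RE-bla cells dosed 16 h with compounds under microsomal activation (HLM and NADPH).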

[6] = p53 small molecule agonists, cell-based qHTS assay: qHTS cell viability counter screen (AID 1963581); note: nearly all actives have a fitted effect of over 45% in size; note: potency is the fitted concentration of half-maximal effect
How it was run: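 Following 5 h attachment, HCT-116 p53RE-bla cells took up compound for 16 h at 37 C; the reporter was read with B/G FRET substrate (2 h RT), and viability then via CellTiter-Glo ATP luminescence.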

[7] = p53 small molecule agonists, cell-based qHTS assay (AID 1963582; active = well fitted activation curve with a large enough effect in the signal ratio in the repeat runs, not every such curve was filed as active; the % refers to the signal ratio)
How it was run: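 In this cell-based concentration-response screen, a p53 response element drives beta-lactamase; cells received DMSO-borne compounds after 5 h culture and were incubated a further 16 h before FRET substrate development.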

[8] = biological target: 5-hydroxytryptamine receptor 2A (Homo sapiens) (UniProt P28223); test: 5-hydroxytryptamine receptor 2A (HTR2A) small molecule antagonists, cell-based qHTS assay (AID 1963586); note: nearly all actives have a fitted effect of over 45% in size; note: potency is the fitted concentration of half-maximal effect
5-hydroxytryptamine receptor 2A (Homo sapiens), sequence (P28223 whole entry, looked up): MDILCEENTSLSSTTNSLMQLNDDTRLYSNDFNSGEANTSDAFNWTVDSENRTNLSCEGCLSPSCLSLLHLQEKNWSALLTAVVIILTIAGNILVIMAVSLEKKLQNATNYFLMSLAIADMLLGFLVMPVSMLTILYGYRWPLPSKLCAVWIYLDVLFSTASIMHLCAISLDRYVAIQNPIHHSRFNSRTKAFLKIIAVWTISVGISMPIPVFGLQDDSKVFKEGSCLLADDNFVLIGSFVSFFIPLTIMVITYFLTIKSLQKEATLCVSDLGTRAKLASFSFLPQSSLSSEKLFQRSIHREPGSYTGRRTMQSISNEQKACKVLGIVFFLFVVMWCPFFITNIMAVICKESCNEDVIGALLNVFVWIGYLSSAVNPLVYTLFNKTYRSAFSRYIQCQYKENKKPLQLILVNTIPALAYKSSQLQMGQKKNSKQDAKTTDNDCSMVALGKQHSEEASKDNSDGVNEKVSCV
How it was run: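 Antagonist-mode intracellular calcium assay: DOI (4 nM) added after 5 min compound pre-incubation at room temperature to dye-loaded HTR2A-CHO cells. Fluorescence followed for 3 min, sampled every second.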

[9] = biological target: 5-hydroxytryptamine receptor 2A (Homo sapiens) (UniProt P28223); test: 5-hydroxytryptamine receptor 2A (HTR2A) small molecule agonists, cell-based qHTS assay (AID 1963587); note: nearly all actives have a fitted effect of over 30% in size; note: potency is the fitted concentration of half-maximal effect
How it was run: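 Kinetic calcium-flux fluorescence (2 min, 1 sec intervals) after compound addition in agonist mode. HTR2A-CHO cells were cultured 18 h, then dye-loaded 1 h at 37 C.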

[10] = biological target: Muscarinic acetylcholine receptor M1 (Homo sapiens) (UniProt P11229); test: Cholinergic receptor muscarinic 1 (CHRM1) small molecule antagonists, cell-based qHTS assay (AID 1963588); note: nearly all actives have a fitted effect of over 40% in size
Muscarinic acetylcholine receptor M1 (Homo sapiens), sequence (P11229 whole entry, looked up): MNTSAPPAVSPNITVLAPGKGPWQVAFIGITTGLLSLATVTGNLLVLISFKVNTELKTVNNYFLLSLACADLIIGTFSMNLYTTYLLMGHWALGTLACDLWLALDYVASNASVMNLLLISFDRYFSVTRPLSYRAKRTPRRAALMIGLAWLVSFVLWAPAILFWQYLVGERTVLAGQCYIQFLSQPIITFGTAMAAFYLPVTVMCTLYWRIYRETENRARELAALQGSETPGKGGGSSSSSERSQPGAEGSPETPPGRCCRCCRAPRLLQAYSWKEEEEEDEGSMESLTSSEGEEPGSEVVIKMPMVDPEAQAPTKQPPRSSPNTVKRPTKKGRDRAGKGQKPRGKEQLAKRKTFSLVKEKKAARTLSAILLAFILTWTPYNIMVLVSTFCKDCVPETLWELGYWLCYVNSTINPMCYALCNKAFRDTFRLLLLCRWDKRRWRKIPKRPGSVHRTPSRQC
How it was run: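 CHRM1-CHO calcium-flux assay, antagonist mode. Cells were seeded 18 h, dye-loaded 1 h at 37 C and given compound for 5 min at RT, then acetylcholine was added at 50nM. FDSS fluorescence was read 3 min; 15 concentrations, three runs.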

[11] = cAMP Responsive Elements (CRE) small molecule agonists, cell-based qHTS assay (AID 1963590)
How it was run: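 A CRE-responsive beta-lactamase reporter in HEK 293T cells was used. Treatment ran 3 h at 37 C; detection used LiveBLAzer B/G FRET substrate for 2 h at room temperature.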

[12] = biological target: Beta-2 adrenergic receptor (Homo sapiens) (UniProt P07550); test: Adrenergic beta2 receptor (ADRB2) small molecule antagonists, cell-based qHTS assay (AID 1963592); note: nearly all actives have a fitted effect of over 50% in size; note: potency is the fitted concentration of half-maximal effect; for activity change, negative = inhibition: series mostly up to about 92 µM
Beta-2 adrenergic receptor (Homo sapiens), sequence (P07550 whole entry, looked up): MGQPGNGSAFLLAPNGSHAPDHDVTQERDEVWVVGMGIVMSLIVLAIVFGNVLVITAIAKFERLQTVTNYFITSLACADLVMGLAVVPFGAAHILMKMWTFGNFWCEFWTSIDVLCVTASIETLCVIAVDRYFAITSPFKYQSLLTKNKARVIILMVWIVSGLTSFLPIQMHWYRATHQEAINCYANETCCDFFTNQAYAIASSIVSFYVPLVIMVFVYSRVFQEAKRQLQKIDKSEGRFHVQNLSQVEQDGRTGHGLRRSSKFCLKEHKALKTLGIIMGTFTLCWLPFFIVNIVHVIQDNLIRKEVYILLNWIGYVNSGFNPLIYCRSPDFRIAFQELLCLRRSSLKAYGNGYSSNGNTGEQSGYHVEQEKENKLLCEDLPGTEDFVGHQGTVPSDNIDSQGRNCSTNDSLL
How it was run: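 Cells (CHO, stable ADRB2 overexpression) incubated 18-20hr at 37C; compounds added from DMSO; agonist mix (1nM isoproterenol, 100uM IBMX, 25uM Ro-20-1724) added; 0.5hr RT; d2-cAMP and anti-cAMP-cryptate added; 1hr RT; 665/615 nm read.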

[13] = biological target: Beta-2 adrenergic receptor (Homo sapiens) (UniProt P07550); test: Adrenergic beta2 receptor (ADRB2) small molecule agonists, cell-based qHTS assay (AID 1963593); note: potency is the fitted concentration of half-maximal effect;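 for activation: CHO cells stably overexpressing human ADRB2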
How it was run: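 CHO cells stably over-expressing ADRB2 were plated overnight at 37C, then dosed with compounds plus a stimulation mix containing 100uM IBMX and 25uM Ro-20-1724 for 0.5hr at room temperature. cAMP was measured by HTRF competition, 1hr.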

[14] = biological target: D(2) dopamine receptor (Homo sapiens) (UniProt P14416); test: Dopamine D2 receptor (DRD2) small molecule agonists, cell-based qHTS assay (AID 1963594); note: nearly all actives have a fitted effect of over 35% in size
D(2) dopamine receptor (Homo sapiens), sequence (P14416 whole entry, looked up): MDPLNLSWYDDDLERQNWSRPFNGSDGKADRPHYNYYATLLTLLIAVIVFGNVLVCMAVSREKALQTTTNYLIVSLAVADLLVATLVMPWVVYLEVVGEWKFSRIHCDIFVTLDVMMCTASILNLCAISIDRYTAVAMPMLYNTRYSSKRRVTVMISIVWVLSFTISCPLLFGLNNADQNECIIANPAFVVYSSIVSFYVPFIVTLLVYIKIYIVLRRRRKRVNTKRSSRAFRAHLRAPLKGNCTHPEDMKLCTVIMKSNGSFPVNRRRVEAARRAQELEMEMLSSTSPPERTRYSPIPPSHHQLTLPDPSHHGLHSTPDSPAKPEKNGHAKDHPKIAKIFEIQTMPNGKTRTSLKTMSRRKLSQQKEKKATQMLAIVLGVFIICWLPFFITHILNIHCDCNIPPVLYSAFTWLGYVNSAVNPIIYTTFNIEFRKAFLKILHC
How it was run: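 cAMP accumulation in DRD2-HEK293 cells measured by HTRF after 1 h detection; compounds added 10 min before NKH477 (200nM […]) forskolin-analogue stimulation, 30 min at room temperature, with Ro20-1724 present at 0.1 mM final.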

[15] = biological target: D(2) dopamine receptor (Homo sapiens) (UniProt P14416); test: Dopamine D2 receptor (DRD2) small molecule antagonists, cell-based qHTS assay (AID 1963595; active = well fitted inhibition curve with a large enough effect in the signal ratio in the repeat runs, with a control signal flat; the % refers to the signal ratio; note: potency is the fitted concentration of half-maximal effect)
How it was run: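 In this cell-based antagonist screen, compounds act for 10 min at room temperature before a 30 min challenge with 12 nM quinpirole and 200 nM NKH477. cAMP is quantified by HTRF competition in DRD2-HEK293 cells containing 0.1 mM Ro20-1724.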

[16] = p53 small molecule agonists, cell-based qHTS assay with rat liver microsomes: qHTS cell viability counter screen (AID 1963580); note: nearly all actives have a fitted effect of over 45% in size; note: potency is the fitted concentration of half-maximal effect
How it was run: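 HCT-116 p53RE-bla, 4,000 cells/well, 5 h pre-incubation; cpd + rat liver microsomes 0.5 mg/mL + NADPH 0.5 mg/mL (final); 16 h, 37 C; CellTiter-Glo, 30 min RT; luminescence.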

[17] = biological target: Muscarinic acetylcholine receptor M1 (Homo sapiens) (UniProt P11229); test: Cholinergic receptor muscarinic 1 (CHRM1) small molecule agonists, cell-based qHTS assay (AID 1963589); note: nearly all actives have a fitted effect of over 35% in size; note: potency is the fitted concentration of half-maximal effect
How it was run: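 Measures agonist-induced intracellular calcium rise. Stable human CHRM1 CHO line, 1 h dye load at 37 C, compounds from DMSO, kinetic fluorescence read.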

[18] = p53 small molecule agonists, cell-based qHTS assay with rat liver microsomes (AID 1963578)
How it was run: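 With rat liver microsomes and NADPH present (0.5 mg/mL final each), p53RE-bla cells are treated with compound for 16 h at 37 C. LiveBLAzer detection mixture is then applied for 2 h at room temperature in the dark.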

[19] = cAMP Responsive Elements (CRE) small molecule antagonists, cell-based qHTS assay (AID 1963591; active = well fitted inhibition curve with a large enough effect in the signal ratio in the repeat runs, not every such curve was filed as active; the % refers to the signal ratio)
How it was run: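 HEK293T cells carrying a CRE-driven beta-lactamase reporter receive compound and NKH477 (0.25 uM final) for 3 h. Fluorescence from LiveBLAzer B/G FRET substrate is read after 2 h at room temperature.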
% is set by controls: 0 for no effect and ±100 for the full control effect.

O=C(CC(=O)C(F)(F)F)c1ccccc1
active: Potency [1] 49.2 µM | Potency [9] 49.7 µM | Potency [13] 13.9 µM
inactive: Potency [2] | Potency [3] | Potency [4] | Potency [5] | Potency [6] | Potency [7] | Potency [8] | Potency [10] | Potency [11] | Potency [12] | Potency [14] | Potency [15]

CCCCCCOC(=O)c1ccc(O)cc1
inactive: Potency [2] | Potency [3] | Potency [4] | Potency [5] | Potency [16] | Potency [6] | Potency [7] | Potency [9] | Potency [10] | Potency [17] | Potency [12] | Potency [13] | Potency [14]
19.4 µM (active) and inactive: Potency [1]

C[n+]1c2cc(N)ccc2cc2ccc(N)cc21 (tested in a mixture with another compound)
inactive: Potency [5] | Potency [6] | Potency [8] | Potency [10]
active: Potency [1] 6.68 µM | Potency [2] 21.3 µM | Potency [3] 16.9 µM | Potency [9] 19 µM | Potency [17] 19 µM

[Cl][Bi]([Cl])([c]1ccccc1)([c]1ccccc1)[c]1ccccc1
active: Potency [1] 1.53 µM | Potency [5] 4.05 µM | Potency [6] 9.07 µM | Potency [15] 13.6 µM
inactive: Potency [18] | Potency [8] | Potency [10] | Potency [12] | Potency [14]

CC1(C)CC(=O)CC(C)(C)N1
inactive: Potency [1] | Potency [2] | Potency [3] | Potency [18] | Potency [5] | Potency [16] | Potency [6] | Potency [7] | Potency [8] | Potency [9] | Potency [10] | Potency [19] | Potency [12] | Potency [14] | Potency [15]

CCCCCCCCn1sc(Cl)c(Cl)c1=O
active: Potency [1] 4.86 µM | Potency [5] 36.3 µM | Potency [16] 36.3 µM | Potency [9] 43.6 µM | Potency [15] 27.3 µM
inactive: Potency [2] | Potency [3] | Potency [4] | Potency [18] | Potency [10] | Potency [17] | Potency [12] | Potency [13] | Potency [14]

CC(=O)[C@]1(O)Cc2c(O)c3c(c(O)c2[C@@H](O[C@H]2C[C@H](N)[C@H](O)[C@H](C)O2)C1)C(=O)c1ccccc1C3=O
active: Potency [1] 2.66 µM
inactive: Potency [2] | Potency [3] | Potency [6] | Potency [11]

OC12N=C(c3ccccc3)SC1Cc1cc(Cl)ccc12 (stereo unspecified)
inactive: Potency [3] | Potency [4] | Potency [18] | Potency [5] | Potency [16] | Potency [7] | Potency [8] | Potency [9] | Potency [10] | Potency [17] | Potency [19] | Potency [14] | Potency [15]
active: Potency [1] 17.2 µM

COC(=O)CC(C)=O
inactive: Potency [1] | Potency [2] | Potency [3] | Potency [5] | Potency [16] | Potency [6] | Potency [8] | Potency [9] | Potency [10] | Potency [17] | Potency [12] | Potency [14] | Potency [15]

CCN(CC)CCCC(C)Nc1ccnc2cc(Cl)ccc12 (stereo unspecified)
inactive: activity, positive = activation [1] -10.3% [at 8.39 µM] and 0.993% [at 19 µM] | activation [2] -0.539% [at 6.97 µM] and -0.536% [at 15.8 µM] | activation [3] 0.411% [at 5.23 µM] and -0.526% [at 11.8 µM] | activity change, negative = cytotoxicity [5] 1.38% [at 5.99 µM] and -6.37% [at 13.5 µM] | activity, negative = inhibition [8] 2.23% [at 5.62 µM] and 1.08% [at 12.7 µM] | activation [9] -0.411% [at 7.02 µM] and 1.58% [at 15.9 µM] | activation [17] -0.78% [at 6.97 µM] and -0.406% [at 15.8 µM] | activity change, negative = inhibition [12] 0.663% [at 8.39 µM] and -0.0752% [at 19 µM] | activation [13] 0.827% [at 19 µM] | activation [14] -2.86% [at 8.39 µM] | activity change, negative = inhibition [15] -2.41% [at 8.38 µM] and 1.11% [at 18.9 µM]

CCN(CC)CCCN(c1ccccc1)C1Cc2ccccc2C1
active: Potency [12] 0.106 µM
inactive: Potency [1] | Potency [4] | Potency [18] | Potency [5] | Potency [16] | Potency [6] | Potency [9] | Potency [17] | Potency [15]

Nc1nc(N)c2nc(CNc3ccc(C(=O)N[C@@H](CCC(=O)O)C(=O)O)cc3)cnc2n1
inactive: Potency [1] | Potency [2] | Potency [3] | Potency [4] | Potency [5] | Potency [16] | Potency [11] | Potency [12] | Potency [13] | Potency [14] | Potency [15]

Cc1cccc2c1cc1ccc3cccc4ccc2c1c34
inactive: Potency [1] | Potency [2] | Potency [5] | Potency [16] | Potency [6] | Potency [8] | Potency [9] | Potency [10] | Potency [12] | Potency [14] | Potency [15]

O=[N+]([O-])c1ccc(O/N=C/c2cc(Br)c(O)c(Br)c2)c([N+](=O)[O-])c1
inactive: Potency [2] | Potency [3] | Potency [18] | Potency [5] | Potency [16] | Potency [8] | Potency [9] | Potency [17] | Potency [12] | Potency [14] | Potency [15]
active: Potency [1] 60.8 µM

CCCCCCCCCCCCCOS(=O)(=O)O
inactive: Potency [1] | Potency [2] | Potency [3] | Potency [4] | Potency [18] | Potency [16] | Potency [6] | Potency [10] | Potency [17] | Potency [19] | Potency [12] | Potency [15]
active: Potency [8] 42.1 µM
